# Results reported in PubChem BioAssay AID624126 (The Scripps Research Institute Molecular Screening Center, 2012).
# Screen size: about 360,000 compounds; about 1,400 (0.39%) were called active.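 Rule for the calls: active = activation above its plate's cutoff, the mean activation of sample wells plus 3 SD; inactive = the rest.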 For the sample, actives were picked, then their nearest neighbours and some compounds at random.
# Target: Muscarinic acetylcholine receptor M4 (Homo sapiens) (UniProt P08173)
# Sequence (P08173 whole entry, looked up): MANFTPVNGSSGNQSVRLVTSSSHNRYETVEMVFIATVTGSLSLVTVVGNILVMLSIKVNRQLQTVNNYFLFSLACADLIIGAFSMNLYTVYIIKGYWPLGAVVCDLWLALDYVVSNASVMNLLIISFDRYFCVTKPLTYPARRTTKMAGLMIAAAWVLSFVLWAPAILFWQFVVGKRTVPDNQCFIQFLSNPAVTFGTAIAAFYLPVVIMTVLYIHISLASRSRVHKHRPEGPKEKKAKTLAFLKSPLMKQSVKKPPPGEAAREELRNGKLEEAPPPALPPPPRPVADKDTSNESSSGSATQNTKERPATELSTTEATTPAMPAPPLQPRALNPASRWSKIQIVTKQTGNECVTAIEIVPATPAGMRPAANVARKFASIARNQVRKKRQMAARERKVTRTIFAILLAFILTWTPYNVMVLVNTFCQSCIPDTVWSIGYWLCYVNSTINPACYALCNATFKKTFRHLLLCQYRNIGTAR
# Assay: CHRM4 PAMs potentiating acetylcholine calcium signal – CHO-K1 cells, Fluo-8 calcium fluorescence, primary screen (AID 624126)
# Conditions: CHO-K1 hM4/Gqi5, Fluo-8 calcium fluorescence, ACh EC20; at 3 µM; active compounds read high; 0% = ACh EC20, 100% = maximal ACh
row,Structure (SMILES),activation
1,CN(Cc1ccccc1)C(=O)c1ccc(NC2=NC3CS(=O)(=O)CC3S2)cc1 (stereo unspecified),-4.53% (inactive)
2,OCCCNc1nccc(-c2cc(Nc3cccc(Cl)c3)ncn2)n1,4.57% (inactive)
3,O=C(Nc1ccc2c(c1)OCCO2)C(C1CC1)N1CCC(Cc2ccccc2)CC1 (stereo unspecified),-15.2% (inactive)
4,O=C1CN(C(=O)CN2C(=O)NC3(CCCCC3)C2=O)c2ccccc2N1,3.42% (inactive)
5,CC(=O)Oc1ccc(NC(=O)CCC2CCCCC2)c(C(=O)O)c1,4.74% (inactive)
6,CC1CN(CCCOc2ccccc2-c2ccccc2)CC(C)O1 (stereo unspecified),-4.17% (inactive)
7,CCCCCN(C(=O)CCC(=O)OCC(=O)NC1CCC(C)CC1)c1c(N)n(CCCC)c(=O)[nH]c1=O (stereo unspecified),9.55% (inactive)
8,Cc1nnc(SC(C(=O)Nc2cc(Cl)cc(Cl)c2)c2ccccc2)[nH]c1=O (stereo unspecified),-2.22% (inactive)
9,CNCC(O)CN1CCN(c2ccccc2OC)CC1 (stereo unspecified),19.7% (active)
10,Cc1cc(NC(=O)C(C)SCC(=O)Nc2cccc(S(=O)(=O)N3CCCCCC3)c2)no1 (stereo unspecified),-6.44% (inactive)
11,COc1ccc(OC)c(S(=O)(=O)N2CCCC(C(=O)N3CCC(C(N)=O)CC3)C2)c1 (stereo unspecified),6.48% (inactive)
12,COCCNc1ncnc2c1ncn2[C@H]1CN(CCN2CCOCC2)C[C@@H](CO)O1,-3.76% (inactive)
13,Cc1ccn2cc(-c3nonc3C)cc2c1,3.14% (inactive)
14,C=CCOc1ccc(/C=N/n2cncn2)cc1OC,8.05% (inactive)
15,CCN1CCC2(CCN(Cc3cn[nH]c3-c3ccc(OC)c(F)c3)C2)C1 (stereo unspecified),16.5% (inactive)
16,Cc1ccc(NC(=O)c2cnc(SCC(=O)NCC3CCCO3)n(C)c2=O)cc1 (stereo unspecified),21.4% (inactive)
17,CCOc1cc(C(C(=O)NCC2CCCO2)N(C(=O)Cn2nnc3ccccc32)c2cccc(OC)c2)ccc1O (stereo unspecified),44.7% (active)
18,CCOc1ccc(NS(=O)(=O)c2ccc(C(=O)NCC3CCCO3)cc2)cc1 (stereo unspecified),-2.16% (inactive)
19,CCN(CC)S(=O)(=O)c1ccc2c3c(cccc13)C(=O)S2,-6.1% (inactive)
20,Cc1ccccc1NC(=O)NC1(C(=O)N2CCCC2)CCCCC1,9.77% (inactive)
21,COc1ccccc1N1CCN(Cc2cc(OC)c3c(c2)OCO3)CC1,-6.02% (inactive)

row,Structure (SMILES),activation
1,O=C(Cc1ccc(S(=O)(=O)N2CCOCC2)s1)Nc1ccc(Br)c(C(F)(F)F)c1,-10.2% (inactive)
2,COc1ccc(-c2c(NC(=O)c3ccco3)oc3ccc(Cl)cc3c2=O)cc1,11.2% (inactive)
3,COc1ccc(/C(N)=N/OC(=O)CCCc2ccccc2)cc1,1.71% (inactive)
4,Cc1cc(C)nc(NC(=O)c2cccc([N+](=O)[O-])c2)c1,31.6% (active)
5,COc1ccccc1-n1c(=S)[nH]c2c(sc(=S)n2-c2ccc(C)cc2C)c1=O,2.71% (inactive)
6,CC(C)(C)C(=O)CN1C2=NCCN2c2ccccc21,-8.44% (inactive)
7,CC(C)(C(=O)N1CCC1(C)C(=O)NS(=O)(=O)c1ccc(Br)cc1)c1ccccc1 (stereo unspecified),1.17% (inactive)
8,COc1ccc(CCNC(=O)COC(=O)c2ncc(Cl)c(Cl)c2Cl)cc1OC,0.15% (inactive)
9,COc1ccc(C(=O)CN2C(=O)NC3(CCc4ccccc43)C2=O)c(OC)c1 (stereo unspecified),22.9% (active)
10,COc1ccc(C(C(=O)NCC2CCCO2)N(C(=O)Cn2nnc3ccccc32)c2ccc(NC(C)=O)cc2)cc1OC (stereo unspecified),6.34% (inactive)
11,N/C(=N\OC(=O)CCc1ccccc1)c1ccc(Cl)cc1,12.9% (inactive)
12,NC(=S)Nc1c(Cl)cccc1Cl,43.9% (active)
13,COC(=O)c1c(NC(=O)COc2ccc(Cl)cc2Cl)sc2c1CC(C)(C)NC2(C)C,14.6% (inactive)
14,Cn1c(NC(=O)c2ccco2)c(-c2ccccc2Cl)c(=O)c2ccccc21,31% (active)
15,S=C(NCc1ccc(Cl)cc1)NC12CC3CC(CC(C3)C1)C2,-13.6% (inactive)
16,COCCn1c(SCC(=O)Nc2ccccc2F)nc2c(c1=O)SCC2,1.76% (inactive)
17,COc1ccc(CCNC(=O)CCn2c(=O)oc3ccccc32)cc1OC,5.54% (inactive)
18,Cc1cc(=O)[nH]c(N/N=C/c2ccc3c(c2)OCCO3)n1,31.5% (active)
19,O=C(NCc1ccc2c(c1)OCO2)c1c(-c2ccsc2)sc2ccccc12,-3.52% (inactive)
20,COC(=O)c1ccc(OC(=O)c2nn(C)cc2Cl)c(OC)c1,22% (active)
21,CN1CCN(S(=O)(=O)c2cccc(C(=O)Nc3cccc(S(N)(=O)=O)c3)c2)CC1,-0.95% (inactive)

row,Structure (SMILES),activation
1,CC(C)NC(=O)C(=O)N/N=C/c1ccco1,23.7% (active)
2,Cc1cccc(-n2c(SCC(N)=O)nc3c(c2=O)C2(CCCCC2)Cc2ccccc2-3)c1,-5.47% (inactive)
3,CCN(CC(=O)NCc1cccs1)C(=O)c1ccccc1F,0.45% (inactive)
4,Cc1cccc(C(C)C)c1NC(=O)COC(=O)C1CC(=O)N(Cc2ccccc2)C1 (stereo unspecified),1.78% (inactive)
5,CC1=NN(C(=O)CCCc2ccccc2)C(O)(C(F)(F)F)C1 (stereo unspecified),9.78% (inactive)
6,OC[C@@H]1CN(Cc2ccc(Cl)cc2)C[C@H](n2cnc3c(NCc4ccncc4)ncnc32)O1,-0.98% (inactive)
7,COc1ccc(-n2c(SCC(=O)NCc3ccco3)nnc2-c2c[nH]c3ccccc23)cc1,-1.54% (inactive)
8,O=C(NC1CCCC1)C(c1ccc(N2CCOCC2)cc1)N(C(=O)c1ccco1)c1ccccc1F (stereo unspecified),-4.93% (inactive)
9,CCc1cccc(NC(=O)COC(=O)c2cc(=O)c3ccccc3o2)c1,10.9% (inactive)
10,Cc1cc2[nH]ncc2cc1NC(=S)NC(=O)c1ccccc1,31.9% (active)
11,CN(CC(=O)NCc1ccc2c(c1)OCO2)CC(=O)Nc1ccc(F)c(F)c1F,-5.56% (inactive)
12,CC1(C(=O)NCc2ccc3c(c2)OCO3)CCN1C(=O)Cc1cccs1 (stereo unspecified),3.27% (inactive)
13,CCN1CN(Cc2ccccc2)CNC1=S,10.7% (inactive)
14,CCCCOc1ccc(CON(C(C)=O)C(C)=O)cc1Cl,-9.39% (inactive)
15,C=CCC1(CC=C)CCCN1C(=O)CC1C(=O)NCCN1Cc1ccccc1OC (stereo unspecified),9.2% (inactive)
16,Cc1cc(=O)[nH]c(Nc2cccc(Br)c2)n1,-7.26% (inactive)
17,COc1ccc(CC(=O)N2N=C(C)CC2(O)C(F)(F)F)cc1 (stereo unspecified),24% (active)
18,COCCn1c(SCC(=O)Nc2ccc3c(c2)CCC3)nc2ccccc2c1=O,-0.72% (inactive)
19,COc1ccccc1CN1CCCC(N2CCN(c3ccc(F)cc3)CC2)C1 (stereo unspecified),-7.29% (inactive)
